Results on 36 compounds are retold here after PubChem BioAssay.

This assay can be described thus: small-molecule binders of probe aInhba, primary screen, biochemical, small-molecule microarray, 635/667 nm fluorescence (AID 1148).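 Also: score merges 667nm spot fluorescence with signal-to-noise for antibody binding to printed compounds.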 Conditions: higher = more signal.
In turn, `COc1ccc([Si](C)(C)[C@@H]2[C@@H](CCO)O[C@]3(C(=O)N(Cc4cccc(N5CCOC5=O)c4)c4ccccc43)[C@H]2C)cc1` gave a composite z-score of 0.0569.

As for `CCOC(=O)C1=CC[C@H]2C(=O)N(c3ccccc3)C(=O)[C@@H]12`, the composite z-score was 0.19.

On to `CCOC(=O)C[C@H]1[C@H](OC(=O)c2ccc(C(=O)c3ccccc3)cc2)[C@@H](NC(=O)Cc2ccc(OC)cc2)c2cc(OCCCO)ccc2N1C(=O)c1ccc2ccccc2n1`, for which the composite z-score was found to be 0.158.

As for `COC(=O)[C@@]1(Cc2ccc(F)cc2)[C@H]2c3cc(C(=O)N(C)C)n(Cc4cc(C)n(C)n4)c3C[C@H]2CN1C(=O)c1ccccc1`, the composite z-score came to 0.302.

With `CCCC[C@@H]1C[C@H]1[C@@H](NC(=O)c1cccnc1)c1ccc(Cl)cc1`, the composite z-score was -0.335.

Compound `[N-]=[N+]=Nc1ccccc1C[C@@]1(C(=O)N2CCCCC2)N=C(c2ccc(OCCCO)cc2)O[C@@H]1c1ccccc1N=[N+]=[N-]` yielded a composite z-score of 0.404.

For the compound `C=CCC(OC(C)=O)[C@@H]1[C@@H](N(Cc2ccc(-c3cccc(C(F)(F)F)c3)o2)C(=O)c2cccc3ccccc23)c2cc(OCCCO)ccc2N1C(=O)Cc1ccc2ccccc2c1` (stereo partly specified), the composite z-score was 0.374.

In the case of `CCCCN1CC=CC23O[C@@H]4C=CCOC(=O)[C@@H]4[C@H]2C(=O)N(CCCCCCO)[C@@H]3C1=O` (stereo partly specified), the composite z-score is -0.249.

`O=C1C2C=CC(C(O)C=Cc3ccc([N+](=O)[O-])cc3)N(n3cnnc3)C2C(=O)N1Cc1ccccc1` (stereo unspecified) displayed a composite z-score of 0.0589.

`O=C1[C@H]2C=C(Br)[C@H](C[C@@H]2OCCCCCCO)[C@@]12CO2` gave a composite z-score of -0.024.

Compound `CCCCCCCCCCC(O)C1C=CC2C(=O)NC(=O)C2N1Nc1ccc(Cl)cc1Cl` (stereo unspecified) came in with a composite z-score of -0.0131.

The compound `C=CC1c2cc(O)c(OC)cc2CCN1Cc1cccc(OC(F)(F)F)c1` (stereo unspecified) returned a composite z-score of -0.152.

For `CC(C)[Si](C#C[Si](C(C)C)(C(C)C)C(C)C)(O[C@H](C)c1cn(Cc2ccccc2)nn1)C(C)C`, the composite z-score was -0.0405.

Compound `O=C1O[C@H](c2ccccc2)[C@H](c2ccccc2)N2[C@H]1[C@@H](C(=O)NC[C@H](O)c1ccccc1)[C@]1(C(=O)Nc3ccc(C#CC4=CCCCC4)cc31)[C@H]2c1ccccc1OCCO` yielded a composite z-score of 0.0659.

Regarding `COc1ccc(-c2cc3c(c(Cc4ccccc4)n2)[Si](C(C)C)(C(C)C)OC3)cn1`, the composite z-score is -0.215.

`C=CCC(OC(C)=O)[C@@H]1[C@@H](N(Cc2ccc(-c3cccc(C(F)(F)F)c3)o2)C(=O)Cc2ccc(OC)cc2)c2cc(OCCCO)ccc2N1C(=O)c1ccc2ccccc2c1` (stereo partly specified) gave a composite z-score of -0.128.

Take `CCC(CC)C(O)C1C=CC2C(=O)N(c3ccccc3)C(=O)C2N1Nc1ccccc1` (stereo unspecified): the composite z-score was 0.948.

Turning to `CN1C(=O)C2C=CC(C(O)c3c(F)cccc3Cl)N(NC(=O)OC(C)(C)C)C2C1=O` (stereo unspecified), the composite z-score was found to be 0.181.

Compound `C=C[C@H](C)[C@@H](OC(=O)Nc1ccc(SC)cc1)c1ccc(O)c2ccccc12` had a composite z-score of -0.0375.

Compound `COc1ccccc1CN1C(=O)c2ccccc2[C@@H](C(=O)NCc2ccccc2)[C@@H]1c1ccc(CO)cc1` registered a composite z-score of -0.176.

As to `O=C1OCC=C[C@H]2OC34C=CCN(Cn5nnc6ccccc65)C(=O)[C@H]3N(CCCCCO)C(=O)[C@@H]4[C@@H]12` (stereo partly specified), the composite z-score is -0.348.

As for `Cc1ccc(S[C@]2(C(=O)NCC(C)C)CC(=O)N(Cc3cc(C(F)(F)F)cc(C(F)(F)F)c3)[C@@H]2c2ccc(CO)cc2)cc1`, the composite z-score was found to be 0.652.

Compound `CS(=O)(=O)CCOC(=O)C1=CC(CCCO)=CC(C2CC2)N(Cc2cc3c(cc2Br)OCO3)C=C1C(=O)OCCS(C)(=O)=O` (stereo unspecified) displayed a composite z-score of -0.0695.

Compound `C=CCOC(=O)[C@H]1[C@@H]2C(=O)O[C@@H](c3ccccc3)[C@@H](c3ccccc3)N2[C@@H](c2ccc(OCCOC(=O)[C@H]3C[C@H]4C(=O)N[C@@H](CCCCN(C)C)C(=O)N4[C@H]3c3cccc(OCCO)c3)cc2)[C@]12C(=O)Nc1ccc(I)cc12` gave a composite z-score of 0.12.

Turning to `COc1ccc([Si](C)(C)[C@H]2[C@H](CC(=O)N3CCC[C@H]3CO)O[C@@]3(C(=O)N(Cc4cccc(N5CCOC5=O)c4)c4ccccc43)[C@@H]2C)cc1`, the composite z-score is -0.0468.

`O=C1OCCC=C[C@H]2OC34C=CCN(c5ccc(Cl)cc5)C(=O)[C@H]3N(CCCO)C(=O)[C@@H]4C12` (stereo partly specified) came in with a composite z-score of -0.227.

Turning to `COc1ccc(C(O)C2C=CC3C(=O)N(C)C(=O)C3N2N(c2ccccc2)c2ccccc2)c2ccccc12` (stereo unspecified), the composite z-score came to 0.0342.

On to `COCC(=C=CC[C@H](O)c1cccc(OCCO)c1)CCO`, for which the composite z-score was -0.12.

Compound `CC[C@@H]1C=C(C(=O)O)[C@H](c2ccc(C)cc2)N1S(=O)(=O)c1ccc(C)cc1` yielded a composite z-score of 0.0516.

For the compound `O=C1NC(=O)C2C1C=CC(C(O)C1CC=CCC1)N2Nc1ccccn1` (stereo unspecified), the composite z-score was -0.0645.

In turn, `COc1ccc(C(=O)Nc2cccc(CN3C(=O)[C@]4(O[C@H](CCn5cc(CCO)nn5)[C@@H]([Si](C)(C)c5ccc(OC)cc5)[C@@H]4C)c4ccccc43)c2)cc1` had a composite z-score of -0.0963.

`CS(=O)(=O)CCOC(=O)C1=CC(CCCO)=CC(c2ccc(CN3CCCC3)cc2)N(Cc2cccc(OC(F)(F)F)c2)C=C1C(=O)OCCS(C)(=O)=O` (stereo unspecified) had a composite z-score of 0.259.

`COC(=O)c1c2oc(c1C(=O)OC)C(=O)N[C@@H](C(C)C)Cn1cc(nn1)C1(CCCCC1)NC(=O)N[C@H](CO)CC2` displayed a composite z-score of -0.0477.

Compound `O=C1O[C@@H](c2ccccc2)[C@@H](c2ccccc2)N2[C@@H](c3ccc(OCCO)cc3)[C@]3(C(=O)Nc4ccc(C#CCCO)cc43)[C@@H](C(=O)NC[C@H](O)c3ccccc3)[C@H]12` yielded a composite z-score of 0.288.

Take `CC(c1ccccc1)C(O)C1C=CC2C(=O)N(c3ccccc3)C(=O)C2N1Nc1ccccc1` (stereo unspecified): the composite z-score turned out to be 0.0906.

Compound `CC1CC/C=C\[C@H]2OC34C=CCN(Cc5ccccc5)C(=O)[C@H]3N(C(C)CO)C(=O)[C@@H]4C2C(=O)O1` (stereo partly specified) displayed a composite z-score of -0.0822.
